# Assay outcomes as filed in PubChem BioAssay.
# Shown is part of a subset that was picked to be rich in hits.
# Pf Dd2 growth – inhibitors of Plasmodium falciparum Dd2 growth. P. falciparum Dd2 growth, SYBR Green, 72 h. Potency, µM (doses to about 28.9 µM), for inactives: top-dose activity, negative = inhibition, most hits filed as inhibitors. hit rate 4.3% among 120,000. AID 1347417; active = well fitted inhibition curve with a large enough effect;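 also: plate controls were DMSO vehicle for no effect and reference drug for full effect; nearly all actives have a fitted effect of over 65% in size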
#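 Readout: SYBR Green fluorescence, 485 nm excitation, 535 nm emission, after ~16 h lysis at 37C. Before that, Dd2-infected red cells (2.5% hematocrit) grew 72 h with compound, 29 uM top final concentration.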
# An asterisk follows results filed as active; i = inactive; ! = not active in a repeat; [ ] = another dose, or the depositor's remark. Potency is read from the fitted curve at half-maximal effect.
SMILES,Pf Dd2 growth
Cc1ncc(CN2CCC(C(=O)Nc3cccc(-c4cc5ccccc5[nH]4)c3)CC2)cn1,8.91µM*
COc1ccc2[nH]c(C(=O)N3CCC4(CC3)CC(c3nc(C)no3)N(C)C4)cc2c1 (configuration not stated),7.94µM*
CC(C)c1ccc(-c2noc(SCC(=O)N(C)c3ccc(F)cc3)n2)cc1,0.794µM*
Cc1ccc(-c2cc3c(=O)n(CCNC(=O)Cc4cccc(F)c4)ccn3n2)c(C)c1,-0.4%
CC1=Nc2cc(C(=O)NC3CCCC3)ccc2Sc2ccc(Br)cc21,7.94µM*
CSc1cccc(NC(=O)Cn2c(N3CCCCC3)nc(C)c(C)c2=O)c1,i
Cc1ccc(-c2ccc(=O)n(C(C)C(=O)Nc3ccccc3Cl)n2)cc1C (configuration not stated),9.1%
CC1=C[C@@H](CNC(=O)CCC(=O)O)[C@H](C(C)C)C[C@H]1Cc1nc2ccc(F)cc2[nH]1,-17.4%[44.1 µM]
O=C(c1ccc(Cl)cc1)N1CCC(n2cc(-c3nc(-c4ccccc4)no3)nn2)CC1,-2.1%
O=C1NC(=NC2CCCCC2)C2(CCN(CC3CCCCC3)CC2)N1c1cc(F)cc(F)c1,9.6%
Cc1c(S(=O)(=O)c2cccc(Cl)c2)nnn1-c1cccc(C(F)(F)F)c1,i
COc1ccc(C(=O)NCCC2CCN(C(=O)Nc3cc(F)cc(F)c3)CC2)cc1,-10.1%
COc1cccc(CN2Cc3nc(-c4cnn(Cc5ccccc5)c4)ccc3OCC2=O)c1,i
O=C(c1ccc(C(F)(F)F)cc1)N1CCC(c2n[nH]c(=O)n2Cc2ccc(F)cc2)CC1,-10.3%
Cc1noc(C)c1[S+](=O)([O-])N1CCC2(CC1)COc1ccccc1NC2=O,8.91µM*
NCCn1cc(C(=O)N2CCC(N3CCCC(C(=O)N4CCCC4)C3)CC2)nn1 (configuration not stated),-1.8%
S=C(Nc1ccccc1)N[C@H]1CO[C@H]2[C@@H]1OC[C@@H]2Nc1nccc(-c2ccco2)n1,i
CN(CCCNC(=O)c1cc2c(=O)n(C)c3ccccc3c2s1)Cc1ccccc1,10µM*
O=C(COCc1cc(-c2ccco2)on1)Nc1cccc(Cl)c1Cl,61.2%
COc1ccc(-c2nc(C3CC3)nc3c2CCN(Cc2ccc(C#N)cc2)CC3)cc1,7.94µM*
CCc1ccccc1NC(=O)c1sc2nc(C)cc(COC)c2c1N,-9.4%
COc1ccccc1C(=O)Nc1nnc(SCc2cc(=O)c3cc(Cl)ccc3[nH]2)s1,10.4%
CCCOc1cccc(C2c3c(-c4ccccc4O)n[nH]c3C(=O)N2Cc2ccco2)c1 (configuration not stated),5.62µM*
O=C(NCc1ccco1)c1ccc2c(c1)N(Cc1ccccc1)C(=O)c1ccccc1S2,i
O=C(CCCc1nc(-c2ccccc2)no1)Nc1cc(C(F)(F)F)cc(C(F)(F)F)c1,-9.1%
SMILES,Pf Dd2 growth
COc1cccc([C@@H]2CN(C(=O)CCc3n[nH]c(C)n3)C[C@H]2C(=O)O)c1,-3.3%
O=C(Nc1nc2c(s1)CCCC2)C1CC(=O)N(c2n[nH]c3cccc(F)c23)C1 (configuration not stated),-13.1%
Cc1cccc(N2Cc3c(NCc4ccc5c(c4)OCO5)ncnc3N(C)CC2=O)c1,-28.0%
Cn1ccc2c(C(=O)NCCc3cnc[nH]3)nc(-c3ccc(N4CCOCC4)cc3)cc21,i
COc1ccc(-c2noc(CN(C(=O)c3ccccc3Cl)C(C)C)n2)cc1,-3.7%
COc1ccc2[nH]cc(CCNC(=O)Nc3cccc(F)c3)c2c1,4.2%
NCC(=O)N1Cc2ccccc2CC12CCCN(C(=O)c1ccccc1)C2 (configuration not stated),8.91µM*
CCCCCC(=O)Nc1nc2c(s1)C[C@@H]1[C@](C)(CO)[C@H](O)CC[C@@]1(C)[C@@H]2CC(=O)NC1CCCCC1,i
CCc1ccccc1NC(=O)N1CCC(n2cnnc2C2CC2)C1 (configuration not stated),-37.6%
Cc1ccc2[nH]c(CSc3nnc(NC(=O)c4ccccc4F)s3)cc(=O)c2c1,32.9%
COc1cccc(NC(=O)CN(C)S(=O)(=O)c2cccs2)c1,38.1%
CCC1=C(C(=O)OC)C(c2cccc(C)c2)N2C(CC(=O)N3CCOCC3)=CSC2=N1 (configuration not stated),-29.0%
Cc1cnc(=O)[nH]c1SCC(=O)Nc1nc2ccccc2s1,8.5%
O=C(Cc1ccsc1)Nc1ccc2c(N3CCCC3)ncnc2c1,5.01µM*
O=S(=O)(c1cc(F)ccc1F)N1CCC(n2cc(CCCO)nn2)CC1,-15.5%
COc1ccc(C)c2sc(NC(=O)c3ccc(S(=O)(=O)N(C)C)cc3)nc12,-21.6%
CCC1CN(C(=O)c2ccc(C)c(F)c2F)CCC(=O)N1Cc1ccccc1 (configuration not stated),-12.2%
COc1ccc(-c2nc(-c3nnn4c3COC(c3ccc(Cl)cc3)C4)no2)cc1F (configuration not stated),11.6%
COCCNc1ncnc2onc(-c3ccc(F)cc3)c12,-11.5%
CN1c2cc(C(=O)N3CCC(C(N)=O)(N4CCCCC4)CC3)ccc2C(=O)N2CCCC21 (configuration not stated),i
CCOc1cccc2cc(-c3nc(-c4ccccc4C)no3)c(=O)oc12,30.8%
COc1cccc(N2C(=O)NC(=NC3CCCCC3)C23CCN([S+](C)(=O)[O-])C3)c1 (configuration not stated),8.9%
CCCCN(Cc1ccccc1)S(=O)(=O)c1cc(Br)cc2c1N(C(C)=O)CC2,i
COCc1nc(C2CCN(C(=O)c3cn(C)cn3)C2)no1 (configuration not stated),-0.1%
Cc1ccc(C)c(Nc2nn3c(=O)c4ccc(C(=O)NCCC5=CCCCC5)cc4nc3s2)c1,10µM*
SMILES,Pf Dd2 growth
CC(=O)NCCCC(=O)N1C2CCC1CN(Cc1cccnc1)C2,-9.4%
O=C(O)COCC(=O)N1C[C@@H]2C[C@H](C1)c1ccc(-c3cccc(C(F)(F)F)c3)c(=O)n1C2,5.6%
COCCN1C(=O)C(CC(=O)NC2CCS(=O)(=O)C2)=C2CCCCC21 (configuration not stated),11.7%
c1c[nH]c(-c2nc3ccncc3[nH]2)c1,22.4µM*!
CCOc1ccc(C(=O)Nc2ccc(NC(=O)c3ccccc3)cc2)cc1Br,56.0%
CCN(C(=O)C1CCC(CNS(=O)(=O)c2cccc3nsnc23)CC1)c1ccc(C)c(C)c1 (configuration not stated),4.47µM*
CCN(C(=O)CSc1nc2ncccc2[nH]1)c1ccc(C(C)C)cc1,-23.6%
O=C(C1c2ccccc2CC(=O)N1Cc1ccccc1)N1CCN(c2ccccn2)CC1 (configuration not stated),i
Cc1ccc(S(=O)(=O)N[C@H](C)c2c(-c3ccc(F)cc3)noc2C(=O)O)cc1,-3.8%[44.1 µM]
Cc1cc(C)c(CNC(=O)c2nc(-c3ccccc3C#N)cc3c2ccn3C(C)C)c(=O)[nH]1,i
CCN1c2cc(C(=O)Nc3ccc(C)cc3)ccc2C(=O)N2CCCCC21 (configuration not stated),i
O=C1COc2ccc(-c3ccsc3)nc2CN1Cc1ccc(C(F)(F)F)cc1,7.94µM*
CC(C)[C@H]1CN(CCS(C)(=O)=O)C[C@@H]1NC(=O)c1ccco1,-12.7%
O=C(c1ccccc1F)N1CCC2(C1)C(=NC1CCCCC1)NC(=O)N2c1cc(F)cc(F)c1 (configuration not stated),-3.7%
COc1ccc(OC)c(CNC(=O)CN2CC(C)Sc3ccccc32)c1 (configuration not stated),0.2%
CCc1nc2c(c(-c3ccc(Cl)cc3)n1)CN(Cc1ccc(C)cc1)CC2,-17.3%
Cc1ccc2nc(-c3ccc(NC(=O)COc4ccc(Cl)c(C)c4)cc3)sc2c1,49.4%
CSc1nc(Nc2cccc(C)c2)c(C#N)c(-c2ccccc2)n1,1.8%
COc1ccc(C(=O)N2CCC(n3cc(-c4nc(C)no4)nn3)CC2)c(C)c1,i
CN1CCc2c([nH]c3ccccc23)C12CCN(C(=O)c1cc(CN3CCOCC3)on1)CC2,i
